Sampled rows, rich in hits. Any-hit rate of the full collection: about 0.92%.
CIT2-GFP yeast – modulators of TOR pathway CIT2-GFP in S. cerevisiae. S. cerevisiae CIT2-GFP strain, flow cytometry, 3 h; 100 means same as DMSO wells. AID 2029. 320,000 compounds, 0.065% hits. GFP response vs DMSO, % at 10 µM;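 active = GFP response relative to DMSO above a set limit, near the screen mean plus 3 SD, cut at about 150% in these data; inconclusive = Fewer than 70 cells measured for a yeast strain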;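 note: ratio of well median GFP fluorescence to mean of DMSO wells on the plate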
LAP4 TOR yeast – alters LAP4-GFP fluorescence in TOR pathway yeast screen; 320,000 compounds, 0.34% hits; S. cerevisiae LAP4-GFP multiplex, flow cytometry GFP, 3 h; median GFP as percent of DMSO wells; GFP response vs DMSO, % at 10 µM;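 active = GFP response vs DMSO above a set limit, about the screen mean plus 3 SD, cut at about 150% in these data; inconclusive = under 70 cell events counted for the yeast strain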
AGP1 TOR yeast – modulators of TOR pathway AGP1-GFP in S. cerevisiae; S. cerevisiae AGP1-GFP multiplex flow cytometry, 3 h; GFP as percent of DMSO wells; GFP response vs DMSO, % at 10 µM; 320,000 compounds, 0.02% hits;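 active = GFP response relative to DMSO above a set limit, near screen average plus 3 SD, cut at about 150% in these data; inconclusive = fewer than 70 cells counted for the yeast strain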;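 note: median GFP channel fluorescence of the gated AGP1 strain per well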
RPL19A-GFP yeast – yeast TOR pathway RPL19A-GFP modulation | S. cerevisiae RPL19A-GFP strain, flow cytometry, 3 h; stronger effect = lower value | percent response vs DMSO, % at 10 µM | 330,000 compounds, 0.3% hits;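 active = percent response vs DMSO below 50%; inconclusive = fewer than 70 events counted for the yeast strain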;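 note: median channel GFP fluorescence of the barcoded RPL19A-GFP strain; ratio of sample median GFP to plate DMSO average so 100% = DMSO; lower means less RPL19A-GFP as with rapamycin TOR inhibition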
MEP2-GFP yeast – alters MEP2-GFP fluorescence in TOR pathway yeast screen. S. cerevisiae MEP2-GFP strain, flow cytometry GFP, 3 h; 100% = DMSO control level. GFP response vs DMSO, % at 10 µM. 330,000 compounds, 0.51% hits. AID 2016;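 active = GFP response versus DMSO above a set limit, roughly screen mean plus 3 SD, cut at about 180% in these data; inconclusive = fewer than 70 cells counted for a yeast strain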;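 note: median GFP fluorescence of the barcode-gated MEP2-GFP cells per well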
* = called active by the depositor; ? = inconclusive; · = no result shown; ! = a repeat was not active; [ ] = another dose, or the depositor's remark.

SMILES	CIT2-GFP yeast	LAP4 TOR yeast	AGP1 TOR yeast	RPL19A-GFP yeast	MEP2-GFP yeast
Cc1cc(Oc2nc3ccccn3c(=O)c2/C=C(\C#N)C(=O)NC2CCS(=O)(=O)C2)ccc1Cl (stereo unspecified)	?	81.1	13.1	59.8	533.1*[may fluoresce violet]
Cn1c(=O)c2c(nc(SCCN3CCCCC3)n2Cc2ccccc2)n(C)c1=O	?	114.5	?	23.3*[may fluoresce violet]	280.5*[may fluoresce violet]
CCCCCCc1cc2cc(-c3nnc(-c4ccccc4O)o3)c(=O)oc2cc1O	?	93.4	24.8	48.1*[may fluoresce violet]	179.6*[may fluoresce violet]
CC(OC(=O)C1CC(=O)N(Cc2ccccc2)C1)C(=O)Nc1cccc(C#N)c1 (stereo unspecified)	110.7	89.5	92.7	99.5	104.8
CN(C)c1ccc(/C=C/c2cc[n+]([O-])cc2)cc1	108.4	108.9	103.9	101.7	130.3
CCCN(c1ccccc1F)S(=O)(=O)c1cc(-c2cc(C)no2)ccc1OC	96.0	88.9	13.3	46.6*	134.5
COc1cccc(/C=N/Nc2nc(Nc3ccc([N+](=O)[O-])cc3)nc(N3CCCC3)n2)c1O	101.8	104.9	106.4	101.8	107.9
COC(=O)/C=C1/S/C(=N/NC(=O)c2ccc(Cl)cc2Cl)NC1=O	?	113.5	39.2	94.7	177.0*[may fluoresce violet]
O=C(CN1C(=O)C2CC=CCC2C1=O)Nc1nnc(SCc2ccc(Cl)cc2)s1 (stereo unspecified)	?	102.9	·	14.8*[may fluoresce violet]	?
N=c1c(C(=O)NCc2ccc(F)cc2)cc2c(=O)n3ccccc3nc2n1Cc1cccnc1	101.0	109.1	99.4	98.6	105.5
CCOc1cc(C(C(=O)NCC2CCCO2)N(C(=O)Cn2nnc3ccccc32)c2ccc(C(C)=O)cc2)ccc1O (stereo unspecified)	106.6	94.8	104.8	102.8	99.4
COc1ccc(-c2[nH]ncc2CN(CCO)Cc2cccs2)c(F)c1	117.7	129.4	102.7	101.8	198.5*
CCCc1cc(=O)oc2c(C)c(OC(C)C(=O)NCCN3CCOCC3)ccc12 (stereo unspecified)	95.2	89.0	92.4	91.3	88.7
O=C(Nc1ccc2c(c1)OCO2)C1CCN(S(=O)(=O)c2ccc3c(c2)OCCO3)CC1	104.8	97.8	108.2	100.0	98.5
CN(C(=O)Cn1cnc([N+](=O)[O-])n1)C1CCCCC1	?	87.0	?	?	211.7*[may fluoresce red and violet]
CCOc1ccccc1CN1CCN(CC2=Cc3cc(OC)ccc3OC2)CC1CCO (stereo unspecified)	?	87.4	29.2	51.2	205.2*[may fluoresce violet]
CCOC(=O)/C=C1\SCC(=O)N1Cc1ccc(Br)cc1	·	88.0	92.2	95.6	97.4
OCCC1CN(Cc2cccc(-c3ccco3)c2)CCN1Cc1ccsc1 (stereo unspecified)	103.2	94.6	106.2	108.1	105.0
CS/C(N)=N/N=C/c1ccc2c(c1)OCO2	132.3	154.9*	147.5	76.5	336.8*
CN(C)CCCNc1cc(C(C)(C)C)nc2c(-c3ccc(Cl)cc3)cnn12	60.7	186.2*	80.8	55.8	150.8
COc1ccc(S(=O)(=O)NCC(=O)N(CC(=O)NCc2ccco2)Cc2ccc(F)cc2)cc1	92.2	147.7	93.0	83.6	186.9*
Cc1ccc(Sc2ncnc3onc(C)c23)cc1	110.0	130.0	92.5	100.5	99.8
CCCC(=O)Nc1cccc(NC(=O)c2ccccc2Br)c1	?	95.6	?	34.0*[may fluoresce violet]	286.4*[may fluoresce violet]
Fc1cccc(Nc2nc(N3CCOCC3)nc(N3CCOCC3)n2)c1	93.8	110.2	96.8	95.9	94.0
COC(=O)c1ccc(C2NCCc3cc(OC)c(OC)cc32)cc1 (stereo unspecified)	100.7	96.1	99.2	107.1	110.0
SMILES	CIT2-GFP yeast	LAP4 TOR yeast	AGP1 TOR yeast	RPL19A-GFP yeast	MEP2-GFP yeast
COCCCNC(=O)c1ccc2c3c(onc13)-c1ccccc1C2=O	105.1	190.0*	83.7	72.8	97.1
COC(=O)[C@@H](NC(=O)c1ccc2c(c1)S(=O)(=O)c1ccccc1C2=O)C(C)C	99.2	93.5	97.8	102.3	105.5
Cc1ccc(C)c(OCC(=O)NNC(=O)CCN2CCN(c3ccccc3)CC2)c1	92.2	93.6	94.3	95.8	96.3
CC12CCC(C(=O)N3CCc4ccccc43)(CC1=O)C2(C)C (stereo unspecified)	?	96.0	31.7	·	282.0*[may fluoresce violet]
COc1ccccc1N1CCN(C2CCCN(Cc3ccc(Cl)cc3)C2)CC1 (stereo unspecified)	100.8	82.0	96.8	103.3	103.2
CCOc1cccc(CN2CCN(CCCc3ccccc3)C(CCO)C2)c1O (stereo unspecified)	?	88.8	25.6	46.3*[may fluoresce violet]	513.6*[may fluoresce violet]
CC(O)CO (stereo unspecified)	93.8	99.8	96.7	100.8	101.6
Nc1nonc1-c1noc(-c2ccccc2Br)n1	?	107.6	26.4	45.3*[may fluoresce violet]	260.9*[may fluoresce violet]
O=S1(=O)C=C(Sc2nnc(-c3ccccc3)o2)c2ccccc21	?	257.6*[may fluoresce violet]	27.6	74.5	166.5
O=C(c1ccccc1[N+](=O)[O-])n1cnc2ccccc21	156.8*	87.3	81.8	92.3	93.3
CCC(C)(C)n1nnnc1C(c1ccccc1)N1CCc2ccccc2C1 (stereo unspecified)	110.2	103.8	104.5	101.9	106.7
Cc1ccc(-c2cc(C(=O)Nc3ccccn3)c3ccccc3n2)o1	?	85.5	?	16.7*[may fluoresce violet]	140.0
CCOc1ccccc1CN1CCN(Cc2ccc(C)o2)CC1CCO (stereo unspecified)	97.1	99.9	97.2	98.1	101.0
COc1ccccc1N(CC(=O)NCc1ccccc1C)S(=O)(=O)c1ccc(C)cc1	?	?	?	?	206.4*[may fluoresce red and violet]
O=[N+]([O-])c1ccc(SCCc2ccccn2)cc1	103.5	127.9	97.4	98.4	110.6
CN(/N=C/c1cc(Cl)ccc1O)C1=NS(=O)(=O)c2ccccc21	95.4	86.7	89.8	100.3	100.7
COc1cc(C(=O)Nc2cccc(NC(=O)c3cccs3)c2)cc(OC)c1OC	107.7	94.7	97.4	100.8	107.0
Cc1ccc(-n2c(C)cc(C(=O)COC(=O)c3ccc[nH]c3=O)c2C)cc1C	81.0	149.8	84.8	58.3	85.8
O=[N+]([O-])c1ccc(SCCc2ccncc2)cc1	99.9	156.4*!	103.1	98.5	97.9
O=C(Nc1ccc2c(c1)OCO2)c1cnn2c(C(F)(F)F)cc(-c3ccco3)nc12	108.9	102.0	100.3	101.2	101.9
O=C(Nc1ccc(C(=O)N2CCCC2)cc1)c1ccccc1Br	98.2	102.5	98.9	99.1	100.6
Cc1cccc(C(=O)O/N=C(\N)CS(=O)(=O)c2ccccc2)c1	105.1	91.8	99.3	102.1	96.4
CCCCCCc1cc2cc(-c3nnc(-c4ccccc4OC)o3)c(=O)oc2cc1O	94.6	105.6	70.6	87.7	226.1*
COc1ccc(NC(=O)c2cccs2)cc1	?	103.3	·	46.3*[may fluoresce violet]	296.9*[may fluoresce violet]
COC(=O)c1cc2c(=O)n3ccccc3nc2n(Cc2cccnc2)c1=N	?	?	?	22.1*[may fluoresce violet]	?

Screens: PubChem BioAssay, NMMLSC
